Pf growth 96h: inhibits malaria parasite growth, 96 h | P. falciparum luciferase reporter growth, 96 h | Potency, µM (highest dose often 28.7 µM), for the others: top-dose activity change, negative = inhibition, hits mostly inhibitors | 320,000 tested, 6.9% active | AID 504834
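Two-generation exposure (96 h) targets delayed-death phenotype. Reporter parasites carrying integrated firefly luciferase, in red cells at 2% hematocrit and 0.05% parasitemia final, kept at 37 C, 5% CO2; luminescence loss indicates inhibition.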
HCV inhibitor: HCV inhibition; Huh7.5.1 HCVcc-Cre infection, luciferase reporter, 44 h; Potency, µM (titrated, usually from 41.8 µM), inactives show at the top dose activity change, negative = inhibition, actives largely listed as inhibitors; 340,000 tested, 3.4% active; AID 651820
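After 44 h co-culture of compound, cells and HCVcc-Cre (~0.5 moi), substrate is added for 15 min at room temperature and luciferase measured over 15 sec. Cells were seeded at 1,000/well and pre-cultured 4 h.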
Pf growth 48h: P. falciparum growth inhibition at 48 hours (one generation) | P. falciparum luciferase growth in erythrocytes, 48 h | 310,000 tested, 5.9% active | AID 504832 | Potency, µM (top dose mostly 28.7 µM), inactives show at the highest dose activity change, negative = inhibition, most hits filed as inhibitors
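Erythrocytes infected with P. falciparum carrying an integrated firefly luciferase reporter (2% hematocrit, 0.1% parasitemia final) were exposed to compounds in RPMI 1640 with 0.5% Albumax at 37 C, 5% CO2. Growth inhibition was scored as reduced luminescence.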
AMA1 RON2 block: disrupts binding of P. falciparum AMA1 to RON2 | AID 720542 | 360,000 tested, 0.2% active | Potency, µM (doses to about 58.2 µM), inactives show at the highest dose activity change, negative = inhibition, usual class: inhibitors | AlphaScreen AMA1-biotinylated RON2 peptide binding;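 also: 0% = vehicle wells and -100% = peptide control; nearly all actives have a fitted effect of over 45% in size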
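AMA1 (3D7) with his tag at 25 nM final met compounds first, then biotinylated RON2 peptide at 25 nM; detection used donor plus acceptor beads, 10 µg/mL apiece, read by AlphaScreen after 30 min at room temperature.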
An asterisk follows results filed as active; ? = inconclusive; · = no result given; [ ] = dose if it differs, or a comment. Shown are actives, neighbours in structure and some others; about 11% of the full set was active somewhere. Calls follow the shape of the dose curve; as a rule, active = well fitted curve in the direction sought with a large enough effect; inconclusive = small, poorly fitted or top-dose-only effect, or another doubt; inactive = no such curve, though single readings can be large; an effect the other way counts as inactive or inconclusive. Unless noted, % is scaled to controls: 0 for no effect and ±100 for the full control effect; potency is read from the fitted curve at half-maximal effect.

SMILES	Pf growth 96h	HCV inhibitor	Pf growth 48h	AMA1 RON2 block
O=C1C(=O)c2cccc3cccc1c23	6.57µM*	13.9%	10.4µM*	0.8%
CCOC(=O)C1(C)CCCCCN1C(=O)c1ccc(C(F)(F)F)nc1C (stereo unspecified)	·	·	·	13.5%
CSc1nc(=NC(C)=O)ss1	5.22µM*	-0.8%	10.4%	-11.0%
COc1ccc([C@@H]2[C@@H]3C(=O)N(C(C)(C)C)C(=O)[C@@H]3[C@]3(Cc4ccccc4)C(=O)N(c4cccc(C)c4)C(=O)N23)cc1	?	-12.6%	?	2.1%
Cc1cc(=O)oc2c1c(C)nn2-c1cccc(Cl)c1	3.2%[5.75 µM]	?	2.2%	-3.8%
COCCCN1Cc2cccc(C(=O)O)c2C1=O	8.28µM*	6.0%	·	-0.1%
CN1CCN(S(=O)(=O)c2cccc(C(=O)Nc3sc4c(c3C(N)=O)CCCC4)c2)CC1	·	-26.9%	-16.4%	12.9%
CCOC(=O)c1ccc(NS(=O)(=O)c2ccc3c(c2)NC(=O)CCS3)cc1	?	3.6%	-16.4%	-3.9%
COc1ccc(N2C(C(C)=O)=NN(c3ccccc3)C2c2cccs2)cc1 (stereo unspecified)	11.7µM*	·	·	·
CCN1c2ccccc2-c2nc3ccccc3n2C1c1ccco1 (stereo unspecified)	4.65µM*	-21.3%	11.7µM*	53.5%
O=C(Nc1sc2c(c1C(=O)NCC(O)CO)CCCC2)c1ccccc1 (stereo unspecified)	·	-2.2%	·	-29.5%
Cc1ccc(C)c(OCC(O)CN2CCN(CCN3C(=O)c4cccc5cccc(c45)C3=O)CC2)c1 (stereo unspecified)	-25.2%	?	-108.3%	?
O=C(O)CSc1nc(-c2cccs2)cc(C(F)(F)F)n1	-15.1%	-21.8%	4.7%	9.3%
C(=C\c1ccccc1)/CSc1nnc(-c2ccccn2)n1Cc1ccco1	·	10µM*	?	2.5%
Cc1onc(-c2ccccc2Cl)c1C(=O)N[C@@H](C)c1ccccc1	·	-2.0%	·	16.2%
CC(=O)Oc1c(Cl)c(N2CCOCC2)c(OC(C)=O)c2ccccc12	-11.1%	-7.7%	?	-12.8%
Cn1cc(CN2CCCC(CO)(Cc3ccccc3)C2)c2ccccc21 (stereo unspecified)	-16.9%	?	11.7µM*	-6.3%
O=C(O)/C=C/C(=O)Nc1ccc(-c2ccccc2)cc1	-2.2%	4.5%	6.2%	-0.5%
CCN(CC)S(=O)(=O)c1ccc(C)c(NC(=O)CSc2nc3ccccc3[nH]2)c1	?	?	?	25.5%
COc1ccc(OC)c2sc(NC(=O)C3CC3)nc12	-23.6%	?	·	8.6%
COc1ccc(OCc2nnc(SCC(=O)Nc3nnc(C4CC4)s3)n2C)cc1	11.0%	29.9%	-9.2%	2.7%
Cc1ccc(SCCC(=O)OCC(=O)Nc2ccc(C(N)=O)cc2)cc1	?	13.2%	-12.2%	-1.5%
CC(=O)Nc1cccc(Cn2cccn2)c1	13.1µM*	2.1%	5.9%	·
Cc1cccc(N2C(=O)CSC23CCCCC3)c1	1.47µM*	-0.5%	-20.6%	3.0%
Cc1ccc(C(=O)OC(C)C(=O)NC2CCCCC2)cc1S(=O)(=O)N1CCCCC1 (stereo unspecified)	?	?	7.38µM*	5.7%
SMILES	Pf growth 96h	HCV inhibitor	Pf growth 48h	AMA1 RON2 block
CCCCCCSc1ccc([C@@H]2[C@H]3C(=O)N(C)C(=O)[C@H]3[C@]3(C(=O)OC)CCCCN23)cc1OC	7.38µM*	-1.1%	?	-18.7%
Cc1ccc(-n2c(SCC(=O)c3c(N)n(C)c(=O)n(C)c3=O)nc3sc4c(c3c2=O)CCCC4)c(C)c1	0.828µM*	?	1.17µM*	-6.4%
O=C(CSc1nnc(CNC(=O)c2c(F)cccc2Cl)o1)NCc1ccc(F)cc1	?	3.9%	-1.4%	21.5%
Cc1ccc(-n2c(N)c(C(N)=O)sc2=S)c(C)c1	14.7µM*	9.4%	11.9%	-8.0%
CC(=O)c1cccc(OCC(=O)Nc2cccc(C(=O)Nc3c(C)n(C)n(-c4ccccc4)c3=O)c2)c1	13.2%	0.6%	22.2%	-4.0%
COc1cccc(CNC(=O)Cn2ccc3cc(S(=O)(=O)N4CCCCCC4)ccc32)c1	-22.2%	12.6µM*	-29.6%	11.8%
CC(C)(C)OC(=O)NCCCC[C@H](NC(=O)c1[nH]cnc1C(=O)Nc1ccc(CNC(=O)OC(C)(C)C)cc1)C(=O)OC(C)(C)C	3.29µM*	-14.5%[8.37 µM]	3.29µM*	101.2%
